Hits are enriched below; roughly 2.6% of the tested compounds scored in any of these assays.
pPAFAH inh: inhibitors of human plasma PAF acetylhydrolase (pPAFAH); hit rate 1.5% among 330,000; recombinant pPAFAH, FP-rhodamine probe fluorescence polarization; inhibition, % at 3.39 µM;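 active = inhibition above the mean inhibition across the screen plus 3 SD, cut at about 25% in these data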;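 note: inhibitors block binding of the rhodamine activity-based probe so polarization drops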
Target sequence (Q13093 whole entry, looked up): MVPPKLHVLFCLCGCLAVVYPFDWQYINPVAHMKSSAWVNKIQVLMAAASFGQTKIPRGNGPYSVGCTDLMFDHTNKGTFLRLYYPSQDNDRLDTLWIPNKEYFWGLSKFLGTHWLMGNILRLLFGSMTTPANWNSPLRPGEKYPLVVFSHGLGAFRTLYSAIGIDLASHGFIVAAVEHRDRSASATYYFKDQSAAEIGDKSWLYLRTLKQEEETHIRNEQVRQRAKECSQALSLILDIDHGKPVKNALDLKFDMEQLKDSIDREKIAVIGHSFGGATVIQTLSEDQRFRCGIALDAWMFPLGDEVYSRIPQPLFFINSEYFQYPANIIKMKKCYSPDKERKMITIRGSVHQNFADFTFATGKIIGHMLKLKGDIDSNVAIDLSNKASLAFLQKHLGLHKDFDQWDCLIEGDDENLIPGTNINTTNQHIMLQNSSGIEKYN
PKA-R2B activ: activates the human PKA-R2B holoenzyme complex. activation, % at 11.4 µM. AID 504700. P22694+P31323. PKA-R2B holoenzyme dissociation, Cy5-IP20 fluorescence polarization; R2B truncated from residue 108, S112A mutant; 0% DMSO only, 100% 113 µM cGMP. hit rate 0.079% among 340,000;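 active = activation above a cutoff set at the mean over all compounds plus 3 SD, cut at about 18% in these data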;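 note: higher means more holoenzyme dissociation and a rise in polarization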
PAFAH1B2 inh: blocks human PAF acetylhydrolase 1b catalytic subunit 2; recombinant PAFAH1B2, FP-rhodamine activity probe, fluorescence polarization; AID 492953; hit rate 1.2% among 340,000; inhibition, % at 3.39 µM; P68402;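 active = inhibition above the mean of all tested compounds plus 3 SD, cut at about 24% in these data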
PKA-R1A activ: activators of PKA-R1A complex; P00514+P68181; PKA-R1A dissociation, Cy5-IP20 fluorescence polarization; scaled: DMSO 0%, 113 µM cGMP 100%; activation, % at 11.4 µM; hit rate 0.083% among 340,000; AID 504707;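 active = percent activation above the mean of all tested compounds plus 3 SD, cut at about 19% in these data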;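 note: higher means more PKAc released from R1A so a rise in polarization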
PAFAH2 FP inh: inhibitors of human PAFAH2. recombinant PAFAH2, FP-rhodamine activity probe, fluorescence polarization. inhibition, % at 3.39 µM. hit rate 0.99% among 340,000;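 active = inhibition above the mean over all tested compounds plus 3 SD, cut at about 30% in these data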;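 note: inhibitors block probe labeling of enzyme so polarization drops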
PAFAH1B3 FP inh: PAFAH1B3 (human) inhibition; inhibition, % at 3.39 µM; AID 492972; recombinant PAFAH1B3, FP-rhodamine probe, fluorescence polarization; Q15102; hit rate 0.28% among 340,000;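 active = inhibition above the screen-wide average of all tested compounds plus 3 SD, cut at about 25% in these data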
Target sequence (Q15102 whole entry, looked up): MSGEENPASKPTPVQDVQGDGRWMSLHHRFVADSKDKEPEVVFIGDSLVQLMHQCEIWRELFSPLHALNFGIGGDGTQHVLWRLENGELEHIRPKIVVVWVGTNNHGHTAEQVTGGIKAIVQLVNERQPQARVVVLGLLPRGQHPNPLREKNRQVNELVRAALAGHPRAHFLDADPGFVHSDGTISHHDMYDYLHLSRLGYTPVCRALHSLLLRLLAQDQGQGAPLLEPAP
A number is an active result; 0 = inactive; - = no result given.

SMILES | pPAFAH inh | PKA-R2B activ | PAFAH1B2 inh | PKA-R1A activ | PAFAH2 FP inh | PAFAH1B3 FP inh
BrCC(Br)C1CCC(Br)C(Br)C1 (stereo not given) | 0 | 0 | 51.0 | 0 | 0 | 0
CCc1cc(=O)oc2cc(OCC(=O)N3C[C@H]4C[C@@H](C3)c3cccc(=O)n3C4)c(Cl)cc12 | 0 | 0 | 0 | 0 | 0 | 0
O=C(COc1ccc(Cl)cc1)N(c1ccc(Cl)cc1)C1CN2CCC1CC2 (stereo not given) | 0 | 0 | 0 | 0 | 0 | 0
Cn1c(=O)c2c(nc(N/N=C/c3c(O)n(C4CCCCC4)c(=S)[nH]c3=O)n2C)n(C)c1=O | 0 | 0 | 28.5 | 0 | 0 | 0
CCOc1cc(/C=C2\C(=O)NC(=O)N(CCc3ccc(F)cc3)C2=O)ccc1O | 0 | 0 | 0 | 0 | 0 | 0
CC1Oc2cc3c(-c4c(O)cc(O)c5c(O)c6c(cc45)OC(C)C(C)C6=O)c(O)cc(O)c3c(O)c2C(=O)C1C (stereo not given) | 91.2 | 0 | 51.9 | 0 | 46.0 | 60.4
CC(=O)C1(c2ccccc2)CCNCC1 | 0 | 0 | 0 | 0 | 0 | 0
COC(=O)C1=C(c2cccc(C#N)c2)C[C@@H]2CC[C@H]1N2C(=O)NCCOc1ccc(OC)cc1 | 0 | 0 | 0 | 0 | 0 | 0
COc1cc(/C=C2\C(=O)NC(=O)N(c3ccccc3)C2=O)c([N+](=O)[O-])cc1OC | - | 0 | 0 | 0 | 0 | 0
CN(C)CCc1nn[nH]n1 | 0 | 0 | 0 | 0 | 0 | 0
CC(=O)NC(Cc1ccc(N(CCCl)CCCl)cc1)C(=O)NC(C(=O)O)C(C)C (stereo not given) | 0 | 0 | 25.1 | 0 | 0 | 0
Cc1cc(/C=C2\C(=O)NC(=O)N(Cc3ccccc3)C2=O)c(C)n1-c1ccc(Cl)c(C(=O)O)c1 | 28.1 | 0 | 0 | 0 | 43.3 | 0
Cc1nc2c(=O)n(C)c(=O)nc-2n(C)n1 | 0 | 0 | 27.7 | 0 | 54.3 | 66.3
O=C1NC(=O)C(=Cc2ccc(-c3ccc(F)cc3O)o2)C(=O)N1 | 0 | 0 | 31.7 | 0 | 0 | 0
CN1C[C@H](CNC(=O)OCc2ccccc2)C[C@@H]2c3cccc4c3c(cn4C)C[C@H]21 | 26.9 | 0 | 0 | 0 | 0 | 0
CCOC(=O)c1ccc(NC(=O)c2c(O)[nH]c(=O)[nH]c2=O)cc1 | 0 | 0 | 0 | 0 | 0 | 0
O=C(N/N=C/c1c(O)n(Cc2ccc(F)cc2)c(=O)[nH]c1=O)c1ccccc1 | 0 | 0 | 35.3 | 0 | 0 | 0
C/C(=N\NC(=O)c1ccccc1O)c1c(O)n(Cc2ccccc2)c(=O)[nH]c1=O | 24.7 | 0 | 28.5 | 0 | 0 | 0
O=C(c1cc2c(s1)CCCCCC2)N1CCC2(CC1)OCCO2 | 33.3 | 0 | 0 | 0 | 0 | 0
CCC(C)N1C(=O)/C(=C\c2ccc(N3CCCCCC3)cc2)C(=O)NC1=S (stereo not given) | 0 | 0 | 0 | 0 | 0 | 0
CN1C(=O)C(=Cc2ccc(Sc3ccccc3)o2)C(=O)N(C)C1=O | 0 | 0 | 0 | 0 | 0 | 0
NP(=O)(OCCCc1ccccc1)Oc1ccccc1 (stereo not given) | 0 | 0 | 62.0 | 0 | 0 | 0
CN1C[C@H](CO)C[C@@H]2c3cccc4[nH]cc(c34)C[C@H]21 | 0 | 0 | 0 | 0 | 0 | 0
O=C1C(=O)c2ccccc2-c2ccccc21 | 0 | 0 | 42.6 | 0 | 57.9 | 71.5
CN=C1CN(O)C(c2ccccc2)c2cc(Cl)ccc2N1 (stereo not given) | - | 0 | 0 | 0 | 0 | 0
SMILES | pPAFAH inh | PKA-R2B activ | PAFAH1B2 inh | PKA-R1A activ | PAFAH2 FP inh | PAFAH1B3 FP inh
O=C(Cn1ncc2c3ccccc3n(Cc3ccc(F)cc3)c2c1=O)N1CCC2(CC1)OCCO2 | 31.5 | 0 | 0 | 0 | 0 | 0
CCn1nc(-c2ccccc2)nc2c(=O)n(C)c(=O)nc1-2 | 0 | 0 | 39.0 | 0 | 57.7 | 69.8
O=C1CCCN1C(=O)c1cncc(Br)c1 | 0 | 0 | 25.8 | 0 | 0 | 0
C/C(=N\NC(=O)c1ccncc1)c1c(O)n(Cc2ccccc2)c(=O)[nH]c1=O | 0 | 0 | 0 | 0 | 0 | 0
C=CCn1c(O)c(C(CC)=Nc2cccc(C(F)(F)F)c2)c(=O)[nH]c1=O | 0 | 0 | 0 | 0 | 0 | 0
COC(=O)C(O)(c1ccc(NC(=S)NC(=O)c2ccccc2)cc1)C(F)(F)F (stereo not given) | 33.5 | 0 | 0 | 0 | 0 | 0
COC(=O)C1=C(c2cccc(OCc3ccccc3)c2)C[C@@H]2CC[C@H]1N2C(=O)NCc1cc(C)oc1C(F)(F)F | 0 | 0 | 0 | 0 | 0 | 0
Cc1cc(/C=C2/C(=O)NC(=O)N(c3ccccc3)C2=O)c(C)n1-c1ccc(F)cc1 | 0 | 0 | 25.0 | 0 | 0 | 0
NC(=Nc1ccccc1)NN=Cc1c[nH]c2ccccc12 | - | 0 | 0 | 0 | 0 | 0
C/C(=N\NC(=O)c1ccccc1O)c1c(O)n(C2CCCCC2)c(=O)[nH]c1=O | 25.8 | 0 | 0 | 0 | 0 | 0
O=C1NC(=O)C(=Cc2ccc(-c3ccc(Cl)cc3)o2)C(=O)N1 | 0 | 0 | 0 | 0 | 0 | 0
COc1ccccc1NC(=O)COC(=O)c1cc(C)n(C2CC2)c1C | 0 | 0 | 0 | 0 | 0 | 0
NP(=O)(Oc1ccccc1)Oc1ccccc1 | - | 0 | 0 | 0 | 0 | 0
Brc1ccc(Oc2cc(Br)c(Br)cc2Br)c(Br)c1 | 0 | 0 | 0 | 0 | 0 | 0
Cn1c(O)c(C=NC2CC(C)(C)NC(C)(C)C2)c(=O)n(C)c1=O | 0 | 0 | 0 | 0 | 0 | 0
O=C1NC(=O)C(=Cc2ccc(Sc3ccccc3)o2)C(=O)N1 | 0 | 0 | 29.3 | 0 | 33.1 | 0
CC1(C)CC2CCC(O)C2C(CCO)N1 (stereo not given) | - | 0 | 0 | 0 | 0 | 0
Cc1ccsc1/C=C1\C(=O)NC(=S)N(C)C1=O | 0 | 0 | 0 | 0 | 0 | 0
CCC(=O)Nc1ccccc1 | 0 | 0 | 0 | 0 | 0 | 0
CCCCC/C=C\C/C=C\C/C=C\C/C=C\CCCC(=O)Nc1ccc(O)cc1 | 36.4 | - | - | - | - | -
COC(=O)C1=C(c2ccc(C(C)=O)cc2)C[C@@H]2CC[C@H]1N2C(=O)NCc1ccc(F)cc1 | 0 | 0 | 34.2 | 0 | 0 | 0
O=C1NC(=O)N(Cc2ccco2)C(=O)/C1=C/C=C/c1ccco1 | 33.4 | 0 | 0 | 0 | 33.2 | 0
O=C(O)C1(c2ccc(Cl)cc2)CCC1 | 0 | 0 | 46.5 | 0 | 0 | 0
O=C(O)CCC(=O)NCCC1=c2ccccc2=N/C1=C\c1c(O)n(Cc2ccc(F)cc2)c(=S)[nH]c1=O | 0 | 0 | 40.6 | 0 | 38.4 | 0
Cc1ccc(OCCn2cccc2/C=C2/C(=O)NC(=O)N(Cc3ccco3)C2=O)cc1 | 0 | 0 | 25.5 | 0 | 0 | 0
COC(=O)C1=C(c2cccc(OCc3ccccc3)c2)C[C@@H]2CC[C@H]1N2C(=O)NCc1ccc(OC)c(OC)c1 | 0 | 0 | 26.3 | 0 | 0 | 0
C/C(=N\NC(=O)c1ccccc1Cl)c1c(O)n(C2CCCCC2)c(=O)[nH]c1=O | 0 | 0 | 0 | 0 | 0 | 0
O=C1C(=O)c2cccc3cccc1c23 | 0 | 0 | 0 | 0 | 0 | 0

Screening results as filed in PubChem.
